Assay results: PubChem BioAssay (NCATS)
Records with an inconclusive call do not appear. Activity calls are given as the source filed them. Unless noted, calls follow the shape of the dose curve; as a rule, active = well fitted curve in the direction sought with a large enough effect; inconclusive = small, poorly fitted or top-dose-only effect, or another doubt; inactive = no such curve, though single readings can be large; an effect the other way counts as inactive or inconclusive.

Legend:
[1] = biological target: Lysosomal acid glucosylceramidase (Homo sapiens) (UniProt P04062); assay: Glucocerebrosidase-p2 (AID 348; in the data active = potency below about 10 µM; also: potency is read from the fitted curve at half-maximal effect); conditions: purified GBA, blue fluorogenic substrate, 40 min
Sequence of Lysosomal acid glucosylceramidase (Homo sapiens) (P04062 whole entry, looked up): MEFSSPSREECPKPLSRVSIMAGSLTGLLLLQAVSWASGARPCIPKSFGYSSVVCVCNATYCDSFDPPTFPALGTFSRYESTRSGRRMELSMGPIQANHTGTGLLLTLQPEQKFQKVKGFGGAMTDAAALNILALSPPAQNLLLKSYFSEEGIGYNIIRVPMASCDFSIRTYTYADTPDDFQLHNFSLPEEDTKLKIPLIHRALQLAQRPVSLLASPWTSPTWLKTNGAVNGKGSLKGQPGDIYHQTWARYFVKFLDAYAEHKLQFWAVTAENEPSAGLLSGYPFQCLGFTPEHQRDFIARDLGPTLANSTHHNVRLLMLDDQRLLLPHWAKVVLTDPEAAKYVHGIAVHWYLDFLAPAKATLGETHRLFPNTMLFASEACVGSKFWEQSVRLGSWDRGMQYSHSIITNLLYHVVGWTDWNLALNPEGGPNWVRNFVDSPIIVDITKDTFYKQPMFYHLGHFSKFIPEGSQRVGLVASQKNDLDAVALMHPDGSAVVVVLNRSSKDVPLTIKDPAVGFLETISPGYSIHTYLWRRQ
Method in brief: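 Compounds titrated from 0.6 nM upwards against 0.2 nM enzyme in pH 5.9 citric acid/KH2PO4, taurocholate, tween-20; blue fluorogenic substrate 80 uM, 40 min room temperature, stopped and read Ex 365/Em 440 for AC50.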

[2] = AP1 Signaling Pathway (AID 357; active = well fitted curve in either direction with a large enough effect, not every such curve was filed as active; also: % is scaled to controls: 0 for no effect and ±100 for the full control effect); conditions: ME-180 AP-1-bla reporter, EGF-induced, beta-lactamase ratio, 5 h; at 7.69 µM (top of the series) unless noted
Method in brief: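 AP-1-bla ME-180 cells with beta-lactamase reporter under AP-1 response element, stimulated with EC50 EGF; compounds titrated, 5 hours at 37 degrees Celsius. CCF4 read at 460/530 nm ratio; positive and negative modulators judged by AC50.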

[3] = biological target: Cytochrome P450 1A2 (Homo sapiens) (UniProt P05177); assay: p450-cyp1a2 (AID 410; calls by dose curve; also: potency is read from the fitted curve at half-maximal effect;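 as to activity change, negative = inhibition: -100% = full effect of reference inhibitor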)
Sequence of Cytochrome P450 1A2 (Homo sapiens) (P05177 whole entry, looked up): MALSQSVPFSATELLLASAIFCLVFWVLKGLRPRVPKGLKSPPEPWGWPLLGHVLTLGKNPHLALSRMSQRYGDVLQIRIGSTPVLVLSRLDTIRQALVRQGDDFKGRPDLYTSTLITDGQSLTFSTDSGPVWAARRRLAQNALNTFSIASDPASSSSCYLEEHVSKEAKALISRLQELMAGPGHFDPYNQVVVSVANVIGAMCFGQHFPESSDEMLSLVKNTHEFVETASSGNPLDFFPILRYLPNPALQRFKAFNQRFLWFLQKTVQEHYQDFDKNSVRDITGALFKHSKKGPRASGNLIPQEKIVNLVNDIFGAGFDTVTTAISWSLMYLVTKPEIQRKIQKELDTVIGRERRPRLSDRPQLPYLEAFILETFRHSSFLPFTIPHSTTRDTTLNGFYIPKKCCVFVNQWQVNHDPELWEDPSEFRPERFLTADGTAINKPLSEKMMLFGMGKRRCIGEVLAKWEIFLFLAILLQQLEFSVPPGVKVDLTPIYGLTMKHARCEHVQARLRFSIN
Method in brief: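 Luminescent readout of luciferin formed from Luciferin-ME by human CYP1A2; data normalized against complete inhibition by 57 uM furafylline. Enzyme 20nM, substrate 100uM at Km, 100mM KPO4 buffer, 60 min reaction at room temperature.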

[4] = NFAT Signaling Pathway (AID 444; active = well fitted curve in either direction with a large enough effect, not every such curve was filed as active;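 also: carbachol stimulus at about its EC50 of 1 µM final; % is scaled to controls: 0 for no effect and ±100 for the full control effect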); conditions: Jurkat NFAT-bla M1, carbachol, beta-lactamase ratio, 5 h; at 7.69 µM (top of the series) unless noted
Method in brief: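 Read-out: CCF4 FRET ratio (460 nm/530 nm) after 1 h RT dye loading, used for %activity and AC50 from titration series. Cells: Jurkat NFAT-β-lactamase/M1 line, treated with compound plus 1 uM carbachol for 5 h, 37 °C.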

[5] = Stat Signaling Pathway (AID 446; active = well fitted curve in either direction with a large enough effect, not every such curve was filed as active;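 also: ME-180 cervical cancer cells given 40 pM IL-6 alongside compound; SIE-controlled beta-lactamase reporter measured as 460/530 nm FRET emission ratio; % is scaled to controls: 0 for no effect and ±100 for the full control effect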); conditions: ME-180 SIE beta-lactamase reporter, IL-6 stimulated, 5 h; at 7.69 µM (top of the series) unless noted
Method in brief: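 ME-180 SIE-bla cells; overnight plating; cpd + IL-6 40 pM, 5 h, 37 C; LiveBLAzer 2.5 h RT; 460/530 nm emission ratio. Normalized to 300 pM IL-6 and 125 nM JAK inhibitor controls.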

[6] = biological target: Glucocorticoid receptor (Homo sapiens) (UniProt P04150); assay: GR-GFP Redistribution (AID 450;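 active = compounds whose dose series gives a full or clear partial fitted curve of increased nuclear translocation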; also: potency is read from the fitted curve at half-maximal effect); conditions: U2OS GR-GFP nuclear translocation, laser cytometry, 2 h
Sequence of Glucocorticoid receptor (Homo sapiens) (P04150 whole entry, looked up, the tested form may be a part): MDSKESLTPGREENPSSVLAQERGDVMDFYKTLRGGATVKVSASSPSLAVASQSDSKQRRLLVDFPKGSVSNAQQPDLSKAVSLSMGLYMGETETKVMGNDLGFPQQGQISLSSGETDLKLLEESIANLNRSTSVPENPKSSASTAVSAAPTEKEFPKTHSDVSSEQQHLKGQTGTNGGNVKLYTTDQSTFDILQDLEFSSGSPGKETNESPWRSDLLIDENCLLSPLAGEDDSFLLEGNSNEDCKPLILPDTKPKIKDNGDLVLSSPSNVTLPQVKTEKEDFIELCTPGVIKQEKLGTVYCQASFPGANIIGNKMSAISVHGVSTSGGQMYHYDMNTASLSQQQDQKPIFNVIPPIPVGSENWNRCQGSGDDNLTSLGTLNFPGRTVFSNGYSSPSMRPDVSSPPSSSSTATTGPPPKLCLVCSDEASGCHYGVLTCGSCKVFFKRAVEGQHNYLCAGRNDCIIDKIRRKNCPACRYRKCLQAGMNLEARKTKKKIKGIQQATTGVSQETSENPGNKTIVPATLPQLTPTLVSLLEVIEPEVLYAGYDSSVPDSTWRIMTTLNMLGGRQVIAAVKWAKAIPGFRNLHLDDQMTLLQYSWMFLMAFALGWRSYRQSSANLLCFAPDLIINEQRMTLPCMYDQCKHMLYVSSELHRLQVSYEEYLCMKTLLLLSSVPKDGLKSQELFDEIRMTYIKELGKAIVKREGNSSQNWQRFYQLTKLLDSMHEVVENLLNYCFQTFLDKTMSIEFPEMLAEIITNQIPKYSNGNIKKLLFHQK

[7] = biological target: Glucocorticoid receptor (Homo sapiens) (UniProt P04150); assay: GR-EFC Redistribution (AID 451; calls by dose curve; also: potency is read from the fitted curve at half-maximal effect); conditions: CHO-K1 GR-EFC translocation, beta-gal luminescence, 2 h
Method in brief: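 Translocation of GR-ED fusion to nuclear EA restores b-gal, read by luminescence after 1 h room-temperature detection. Engineered CHO-K1 biosensor cells, 1,000/well, exposed 2 h at 37 C to titrations up to 46 uM final.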

[8] = biological target: Mitogen-activated protein kinase 10 (Mus musculus) (UniProt Q61831); assay: JNK3 AlphaScreen Assay (AID 530; active = well fitted curve in either direction with a large enough effect, not every such curve was filed as active;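 also: kinase came from lysate of stimulated human HepG2 cells; signal reports phosphorylation of biotinylated GST-cJun 1-79 at Ser73 with 10 µM ATP; % is scaled to controls: 0 for no effect and ±100 for the full control effect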)
Method in brief: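 Compound titrations were preincubated 15 minutes at room temperature with substrate, antibody and pre-activated JNK3-containing HepG2 lysate. Reactions were started with 10 uM ATP and stopped with EDTA-containing bead buffer for AlphaScreen detection.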

[9] = biological target: 3',5'-cyclic-AMP phosphodiesterase 4B (Homo sapiens) (UniProt Q07343); assay: qHTS Assay for Inhibitors of PDE-IV (AID 607; active = well fitted activation curve with a large enough effect in the main read-out, with a control signal flat, not every such curve was filed as active; also: % of control where 0% means no effect)
Sequence of 3',5'-cyclic-AMP phosphodiesterase 4B (Homo sapiens) (Q07343 whole entry, looked up): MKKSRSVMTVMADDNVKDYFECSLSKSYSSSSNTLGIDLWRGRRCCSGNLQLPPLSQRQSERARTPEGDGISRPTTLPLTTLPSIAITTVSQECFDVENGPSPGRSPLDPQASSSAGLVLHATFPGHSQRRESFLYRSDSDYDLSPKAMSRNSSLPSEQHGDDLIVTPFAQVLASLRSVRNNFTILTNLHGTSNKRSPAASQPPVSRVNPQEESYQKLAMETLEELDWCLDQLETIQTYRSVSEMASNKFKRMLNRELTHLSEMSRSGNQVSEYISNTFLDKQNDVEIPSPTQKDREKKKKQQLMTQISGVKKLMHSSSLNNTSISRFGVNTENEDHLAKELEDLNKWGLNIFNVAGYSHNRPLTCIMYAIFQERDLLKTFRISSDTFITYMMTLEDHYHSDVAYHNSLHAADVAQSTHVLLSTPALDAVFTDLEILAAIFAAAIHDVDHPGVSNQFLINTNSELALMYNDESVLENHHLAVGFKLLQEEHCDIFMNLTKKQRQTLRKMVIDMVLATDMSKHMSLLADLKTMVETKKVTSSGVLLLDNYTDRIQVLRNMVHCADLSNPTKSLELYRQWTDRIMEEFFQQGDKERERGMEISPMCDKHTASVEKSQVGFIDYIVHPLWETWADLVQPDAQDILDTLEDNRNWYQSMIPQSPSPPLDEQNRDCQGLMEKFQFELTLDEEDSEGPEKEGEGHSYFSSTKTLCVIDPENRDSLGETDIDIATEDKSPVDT
Method in brief: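 ACTOne HEK293 cells carry a modified cAMP-gated CNG channel and express endogenous PDE4; plated 1000 cells/well, compounds up to 22.9 uM final. Membrane-potential dye fluorescence (ex 535/em 590) was read; parental cells received 10 uM forskolin + 100 uM RO 20-1724.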

[10] = qHTS Assay for Lipid Storage Modulators (AID 1519; calls by dose curve); conditions: Drosophila S3 cells, BODIPY lipid droplet/cell ratio, laser cytometry, cells loaded with oleic acid; for activity change, negative = inhibition: at 57.5 µM (top of the series)
Method in brief: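 Cells seeded at 5,000 per well were treated with compounds over a concentration series and loaded with oleic acid (400 uM, as added). Lipid droplet fluorescence (488 nm excitation, 500-530 nm channel) was read by laser-scanning cytometry and normalized to 20 uM Triacsin C.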

[11] = biological target: Dual specificity protein kinase CLK4 (Homo sapiens) (UniProt Q9HAZ1); assay: qHTS Assay for Inhibitors of CDC-like Kinase 4 (Kinase-Glo Assay) (AID 1770); also: % is scaled to controls: 0 for no effect and ±100 for the full control effect; nearly all actives have a fitted effect of over 65% in size
Sequence of Dual specificity protein kinase CLK4 (Homo sapiens) (Q9HAZ1 whole entry, looked up): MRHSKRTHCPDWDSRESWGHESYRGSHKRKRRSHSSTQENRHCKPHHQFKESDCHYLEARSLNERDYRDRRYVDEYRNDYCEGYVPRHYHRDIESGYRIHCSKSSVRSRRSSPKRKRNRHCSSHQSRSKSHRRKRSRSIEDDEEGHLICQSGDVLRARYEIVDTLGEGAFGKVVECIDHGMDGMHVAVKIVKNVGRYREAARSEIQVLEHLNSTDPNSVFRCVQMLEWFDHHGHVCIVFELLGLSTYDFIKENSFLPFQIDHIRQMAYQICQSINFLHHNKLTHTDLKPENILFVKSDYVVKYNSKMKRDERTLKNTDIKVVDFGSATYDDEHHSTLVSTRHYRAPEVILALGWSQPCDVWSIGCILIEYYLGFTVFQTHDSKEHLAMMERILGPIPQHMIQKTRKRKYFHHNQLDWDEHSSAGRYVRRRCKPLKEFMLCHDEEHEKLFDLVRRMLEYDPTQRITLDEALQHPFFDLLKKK
Method in brief: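 Inhibition was judged from remaining ATP, measured by Ultra-Glo luciferase bioluminescence after Clk4 (25 nM) had acted on RS peptide at 1 uM ATP for 4.5 hours, room temperature.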

[12] = biological target: Dual specificity protein kinase CLK4 (Homo sapiens) (UniProt Q9HAZ1); assay: qHTS Assay for Inhibitors of CDC-like Kinase 4 (ADP-Glo Assay) (AID 1771); also: % is scaled to controls: 0 for no effect and ±100 for the full control effect; nearly all actives have a fitted effect of over 70% in size
Method in brief: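 Luminescence from ADP-Glo reports ADP produced by 25 nM Clk4 acting on 100 uM RS repeat peptide with 1 uM ATP over 1 hr at room temperature; residual ATP is depleted before ADP is converted to ATP for detection.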

[13] = biological target: Dual specificity protein kinase CLK4 (Homo sapiens) (UniProt Q9HAZ1); assay: qHTS Assay for Inhibitors of CDC-like Kinase 4 (ADP-FP Assay) (AID 1795);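 also: recombinant human CLK4 phosphorylating RS repeat peptide at 1 µM ATP; % is scaled to controls: 0 for no effect and ±100 for the full control effect; nearly all actives have a fitted effect of over 60% in size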
Method in brief: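 Inhibition of ADP formation by 6.25 nM Clk4 is measured using 1 uM ATP and 100 uM RS repeat peptide over one hour. Produced ADP displaces a fluorescent tracer from antibody, lowering polarization.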

[14] = biological target: Ubiquitin carboxyl-terminal hydrolase 1 (Homo sapiens) (UniProt O94782); assay: Inhibitors of USP1/UAF1: Pilot qHTS (AID 504865); also: nearly all actives have a fitted effect of over 35% in size; also: potency is read from the fitted curve at half-maximal effect
Sequence of Ubiquitin carboxyl-terminal hydrolase 1 (Homo sapiens) (O94782 whole entry, looked up): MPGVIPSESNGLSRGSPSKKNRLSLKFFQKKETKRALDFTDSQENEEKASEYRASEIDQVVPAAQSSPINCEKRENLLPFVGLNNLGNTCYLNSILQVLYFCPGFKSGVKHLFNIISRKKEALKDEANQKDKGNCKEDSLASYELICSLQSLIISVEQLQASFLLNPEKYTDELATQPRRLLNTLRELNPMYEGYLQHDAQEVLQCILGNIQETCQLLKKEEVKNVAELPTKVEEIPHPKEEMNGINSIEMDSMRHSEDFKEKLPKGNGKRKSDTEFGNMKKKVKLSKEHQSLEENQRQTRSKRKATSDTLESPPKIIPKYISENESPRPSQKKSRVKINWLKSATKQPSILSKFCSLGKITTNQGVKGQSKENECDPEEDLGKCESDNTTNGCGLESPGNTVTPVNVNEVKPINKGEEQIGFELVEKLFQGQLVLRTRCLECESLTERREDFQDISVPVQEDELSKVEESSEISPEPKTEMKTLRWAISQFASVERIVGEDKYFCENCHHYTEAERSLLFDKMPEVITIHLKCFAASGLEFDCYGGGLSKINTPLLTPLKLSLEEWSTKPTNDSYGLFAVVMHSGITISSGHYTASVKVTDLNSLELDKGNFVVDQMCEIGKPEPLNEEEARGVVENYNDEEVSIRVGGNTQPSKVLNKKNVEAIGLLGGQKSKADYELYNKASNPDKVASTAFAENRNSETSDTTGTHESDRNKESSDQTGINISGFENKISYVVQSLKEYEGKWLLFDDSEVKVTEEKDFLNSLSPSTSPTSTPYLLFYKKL
Method in brief: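 Kinetic fluorescence assay: 1nM USP1/UAF1, 15 min compound preincubation, then 150nM Ub-Rho; 480/540 nm.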

[15] = Primary qHTS for small molecule stabilizers of the endoplasmic reticulum resident proteome: Secreted ER Calcium Modulated Protein (SERCaMP) assay (AID 1508630); also: % is scaled to controls: 0 for no effect and ±100 for the full control effect
Method in brief: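 GLuc-SERCaMP-expressing SH-SY5Y cells, pretreated 16 h with compound, are challenged with thapsigargin to empty ER calcium stores; after 4 h, coelenterazine is added directly to the medium and luminescence is imaged.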

[16] = biological target: Rap guanine nucleotide exchange factor 3 (Homo sapiens) (UniProt O95398); assay: Confirmatory qHTS for agonist of cAMP-regulated guanine nucleotide exchange factor 3 (EPAC1) (AID 1645881);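 also: EPAC1 catalysed release of BODIPY-GDP from Rap1B seen as fluorescence loss; 100% = effect of cAMP agonist control; nearly all actives have a fitted effect of over 75% in size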
Sequence of Rap guanine nucleotide exchange factor 3 (Homo sapiens) (O95398 whole entry, looked up): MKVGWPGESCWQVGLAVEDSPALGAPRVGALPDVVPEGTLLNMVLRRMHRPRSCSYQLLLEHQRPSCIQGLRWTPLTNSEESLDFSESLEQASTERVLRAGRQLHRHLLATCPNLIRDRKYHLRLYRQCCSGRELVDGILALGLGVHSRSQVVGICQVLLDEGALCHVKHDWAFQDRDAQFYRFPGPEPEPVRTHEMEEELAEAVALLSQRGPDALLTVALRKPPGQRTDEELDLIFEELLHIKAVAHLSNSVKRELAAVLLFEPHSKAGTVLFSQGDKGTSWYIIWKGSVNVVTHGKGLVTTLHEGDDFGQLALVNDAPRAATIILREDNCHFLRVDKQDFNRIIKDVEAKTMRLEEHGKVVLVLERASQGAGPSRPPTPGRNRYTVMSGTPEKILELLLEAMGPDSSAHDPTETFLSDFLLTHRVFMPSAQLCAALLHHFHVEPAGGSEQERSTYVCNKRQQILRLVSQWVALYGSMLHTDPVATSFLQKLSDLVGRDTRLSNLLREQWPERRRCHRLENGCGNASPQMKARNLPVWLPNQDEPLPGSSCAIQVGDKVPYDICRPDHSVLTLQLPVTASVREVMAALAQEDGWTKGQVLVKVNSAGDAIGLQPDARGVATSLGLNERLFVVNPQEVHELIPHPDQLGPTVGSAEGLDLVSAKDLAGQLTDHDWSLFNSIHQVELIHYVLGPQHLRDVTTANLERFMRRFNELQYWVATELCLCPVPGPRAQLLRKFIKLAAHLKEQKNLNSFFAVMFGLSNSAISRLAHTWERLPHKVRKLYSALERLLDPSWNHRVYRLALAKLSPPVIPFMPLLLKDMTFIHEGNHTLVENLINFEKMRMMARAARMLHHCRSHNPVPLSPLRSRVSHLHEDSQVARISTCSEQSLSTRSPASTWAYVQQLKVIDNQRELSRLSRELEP

[17] = biological target: Rap guanine nucleotide exchange factor 4 (Homo sapiens) (UniProt Q8WZA2); assay: Confirmatory qHTS for agonist of cAMP-regulated guanine nucleotide exchange factor 4 (EPAC2) (AID 1645884);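 also: nucleotide exchange releases bodipy-GDP from Rap1 and this lowers its fluorescence; % is scaled to controls: 0 for no effect and ±100 for the full control effect; nearly all actives have a fitted effect of over 65% in size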
[18] = biological target: Rap guanine nucleotide exchange factor 4 (Homo sapiens) (UniProt Q8WZA2); assay: Confirmatory qHTS for antagonist of cAMP-regulated guanine nucleotide exchange factor 4 (EPAC2) (AID 1645885); also: nearly all actives have a fitted effect of over 25% in size; also: potency is read from the fitted curve at half-maximal effect
[19] = biological target: Cytochrome P450 3A4 (Homo sapiens) (UniProt P08684); assay: qHTS Assay for Activators of Cytochrome P450 3A4 (AID 885); also: nearly all actives have a fitted effect of over 65% in size
Method in brief: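 20nM CYP3A4 + 25uM Luciferin-PPXE (=KM), 200mM KPO4; cpd 10 min RT; NADPH regen, 60 min RT; stop w/ detection buffer, 20 min; luminescence. Normalized to 57 uM ketoconazole.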

[20] = biological target: Rap guanine nucleotide exchange factor 3 (Homo sapiens) (UniProt O95398); assay: Confirmatory qHTS for antagonist of cAMP-regulated guanine nucleotide exchange factor 3 (EPAC1) (AID 1645880);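 also: plate controls were DMSO only for no effect and full effect of the ATA control for full effect; nearly all actives have a fitted effect of over 55% in size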
Method in brief: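 Nucleotide exchange uses 100 nM EPAC1, 250 nM RAP1B-BODIPY-GDP and 50 uM GDP, with compounds in a concentration-titration series. After 5 min at room temperature, fluorescence (480 nm ex/540 nm em) is read every 5 min for 30 min. Data are normalized to control ATA and DMSO.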

[21] = measured here: cell count channel max response
[22] = measured here: lipid channel max response

CN(Cc1ccco1)c1cc(-c2ccoc2)ncn1
23.3%: max response [10, 22]
18%: max response [10, 21]
inactive: Potency [1] > 11.4 µM | activity change, negative = inhibition [2] -1.97% | Potency [3] | activity change, negative = inhibition [4] -2.33% | activity, negative = inhibition [5] 18.1% | Potency [6] > 46 µM | Potency [7] > 46 µM | outcome [8] | Potency [9] | activity change, negative = inhibition [10] 6.03% | Potency [11] | Potency [12] | Potency [13] | Potency [14] | Potency [15]

O=C(c1cccc(F)c1)N1CCC2(CCN(Cc3cc(C(F)(F)F)cc(C(F)(F)F)c3)CC2)CC1
10.5%: max response [10, 21]
inactive: Potency [1] > 11.4 µM | Potency [3] | activity, negative = inhibition [5] 9.15% | Potency [7] > 46 µM | outcome [8] | Potency [9] | activity change, negative = inhibition [10] 1.43% | Potency [15] | outcome [16] | outcome [17]
active: Potency [18] 39.3 µM
12.9%: max response [10, 22]

COc1ncc2nc(-c3cc(F)cc(F)c3)c(=O)n(-c3ccccc3)c2n1
11.4%: max response [10, 21]
11.8%: max response [10, 22]
active: Potency [3] 1.26 µM
inactive: Potency [1] > 11.4 µM | activity change, negative = inhibition [2] -20.2% | activity change, negative = inhibition [4] -3.83% | activity, negative = inhibition [5] -1.05% | Potency [6] > 9.22 µM | Potency [7] > 46 µM | outcome [8] | Potency [9] | activity change, negative = inhibition [10] 3.41% | Potency [11] | Potency [12] | Potency [13] | Potency [14] | Potency [15]

COc1ccccc1CNc1nc(-c2c(C)noc2C)nc2ccccc12
14%: max response [10, 21]
inactive: Potency [1] > 11.4 µM | activity change, negative = inhibition [2] 2.62% | activity, negative = inhibition [5] -26.3% | Potency [6] > 46 µM | Potency [7] > 46 µM | outcome [8] | Potency [19] | activity change, negative = inhibition [10] 7.14% | Potency [12] | Potency [13] | Potency [15] | outcome [16] | outcome [17]
active: Potency [3] 0.631 µM | Potency [14] 28.2 µM | Potency [18] 39.3 µM
19.1%: max response [10, 22]

CC(C)=CCC1=C(O)c2ccccc2C(=O)C1=O
inactive: activity change, negative = inhibition [10] -0.846% | Potency [15]
-0.752%: max response [10, 21]
active: Potency [14] 35.5 µM
0.642%: max response [10, 22]

Cc1nc2cnc(N3CCN(C)CC3)nc2n(C)c1=O
7.23%: max response [10, 22]
5.81%: max response [10, 21]
inactive: Potency [1] > 11.4 µM | activity change, negative = inhibition [2] 2.98% | activity change, negative = inhibition [4] 8.62% | activity, negative = inhibition [5] -15% | Potency [6] > 9.22 µM | Potency [7] > 46 µM | outcome [8] | Potency [9] | activity change, negative = inhibition [10] 3.28% | Potency [11] | Potency [12] | Potency [13] | Potency [14] | Potency [15]
active: Potency [3] 12.6 µM

O=C(Nc1ccccc1)N1CCCC2(CCN(C(=O)c3cc(C(F)(F)F)cc(C(F)(F)F)c3)CC2)C1
active: Potency [3] 31.6 µM | Potency [18] 44.1 µM
inactive: Potency [1] > 11.4 µM | activity change, negative = inhibition [2] -28.2% | activity change, negative = inhibition [4] 19.5% | activity, negative = inhibition [5] -14.9% | Potency [7] > 46 µM | outcome [8] | Potency [19] | activity change, negative = inhibition [10] -0.939% | Potency [15] | outcome [16] | outcome [17]
16.6%: max response [10, 21]
17.1%: max response [10, 22]

O=c1c(-c2cc(F)cc(F)c2)nc2cncnc2n1-c1ccccc1
inactive: Potency [1] > 11.4 µM | activity change, negative = inhibition [2] -15.8% | activity change, negative = inhibition [4] -2.26% | activity, negative = inhibition [5] -16.9% | Potency [6] > 9.22 µM | Potency [7] > 46 µM | outcome [8] | activity change, negative = inhibition [10] 6.93% | Potency [11] | Potency [12] | Potency [13] | Potency [14] | Potency [15]
28.7%: max response [10, 22]
22.2%: max response [10, 21]
active: Potency [3] 12.6 µM

COc1ncc2ncc(=O)n(C[C@H]3CCCO3)c2n1
6.83%: max response [10, 22]
inactive: Potency [1] > 11.4 µM | activity change, negative = inhibition [2] -16.2% | activity change, negative = inhibition [4] 4.03% | activity, negative = inhibition [5] -8.8% | Potency [6] > 9.22 µM | Potency [7] > 46 µM | outcome [8] | Potency [9] | activity change, negative = inhibition [10] 4.31% | Potency [11] | Potency [12] | Potency [13] | Potency [14] | Potency [15]
active: Potency [3] 15.8 µM
3.18%: max response [10, 21]

Cc1nc2cnc(N3CCN(C)CC3)nc2n(CCC#N)c1=O
active: Potency [3] 12.6 µM
9.36%: max response [10, 22]
7.54%: max response [10, 21]
inactive: Potency [1] > 11.4 µM | activity change, negative = inhibition [2] 9.68% | activity change, negative = inhibition [4] -13.7% | activity, negative = inhibition [5] -9.15% | Potency [6] > 9.22 µM | Potency [7] > 46 µM | outcome [8] | Potency [9] | activity change, negative = inhibition [10] 4.33% | Potency [11] | Potency [12] | Potency [13] | Potency [14] | Potency [15]

CN(C)c1ncc2nc(-c3cccs3)c(=O)n(CCC#N)c2n1
20.3%: max response [10, 21]
26.4%: max response [10, 22]
inactive: Potency [1] > 11.4 µM | activity change, negative = inhibition [2] 0.25% | activity change, negative = inhibition [4] -7.03% | activity, negative = inhibition [5] 4.64% | Potency [6] > 9.22 µM | Potency [7] > 46 µM | outcome [8] | Potency [9] | activity change, negative = inhibition [10] 5.59% | Potency [11] | Potency [13] | Potency [14] | Potency [15] | Potency [20] | Potency [18]
